Source: PubChem (National Center for Advancing Translational Sciences (NCATS))
Pf growth 96h = Primary qHTS for delayed death inhibitors of the malarial parasite plastid, 96 hour incubation; P. falciparum luciferase reporter growth, 96 h; 320,000 tested, 6.9% active; Potency, µM (top dose mostly 28.7 µM), actives largely listed as inhibitors; active means well fitted inhibition curve with a large enough effect; inconclusive means small, poorly fitted or top-dose-only effect, or another doubt; inactive means no such curve, though single readings can be large or run the other way
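Cell-based qHTS: luciferase-tagged P. falciparum in erythrocytes (2% hematocrit, 0.05% parasitemia final) incubated with compounds for 96 hours, 37 C, 5% CO2; luciferase detection reagent then added and luminescence measured.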
SARS PLpro yeast = qHTS of Yeast-based Assay for SARS-CoV PLP; Potency, µM (highest dose often 32.9 µM), usual class: activators; AID 485353, 2010; 330,000 tested, 0.19% active; S. cerevisiae expressing SARS-CoV PLpro, growth rescue; further: nearly all actives have a fitted effect of over 55% in size
NS1 inh = qHTS Assay for Inhibitors of Influenza NS1 Protein Function | Potency, µM (highest dose often 46.1 µM) | 270,000 tested, 0.4% active; further: actives are rising curves; nearly all actives have a fitted effect of over 50% in size
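OD600 was taken as the measure of yeast growth restored by compound in an NS1-expressing S. cerevisiae strain. Cells had been washed out of glucose medium and diluted 1:100 into galactose -URA medium, pH 6.0.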
Cycloheximide cs = Cycloheximide Counterscreen for Small Molecule Inhibitors of Shiga Toxin | 300,000 tested, 12% active | cell reporter, cycloheximide protein synthesis inhibition counterscreen | AID 2314, 2010 | max response, %; in the data active means max response mostly above about 13%, no sharp cut-off; inactive means mostly below about 14%; further: read at 38.3 µM for the half of the compounds with a filed dose
Shiga inhibitor = A qHTS for Small Molecule Inhibitors of Shiga Toxin; inhibition, % at 38.7 µM; 290,000 tested, 9.2% active; Vero cells, Shiga toxin protein synthesis inhibition reporter; AID 2315, 2010; in the data active means inhibition mostly above about 28%, no sharp cut-off; inactive means mostly below about 43%
Pf growth 48h = Primary qHTS for delayed death inhibitors of the malarial parasite plastid, 48 hour incubation | AID 504832, 2011 | Potency, µM (highest dose often 28.7 µM), actives largely listed as inhibitors | 310,000 tested, 5.9% active | P. falciparum luciferase growth in erythrocytes, 48 h; active means well fitted inhibition curve with a large enough effect; inconclusive means small, poorly fitted or top-dose-only effect, or another doubt; inactive means no such curve, though single readings can be large or run the other way
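Luciferase-expressing parasites in RBCs, 2% Hct / 0.1% parasitemia final; RPMI 1640 + 0.5% Albumax; 37 C, 5% CO2, one generation; luminescence read-out, lower signal = inhibition.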
Large screens that a line does not name were inactive. This is a sample that favours compounds with a hit; in the whole collection about 21% have one here. Unless noted, the call rests on the fitted dose curve.

COc1cc(O)cc2occ(-c3ccc(O)cc3)c(=O)c12	Pf growth 96h inconclusive, Cycloheximide cs 13.1
Cc1cc(/C=C(\C#N)C(=O)Nc2ccccc2)c(C)n1-c1cccnc1	Pf growth 96h inconclusive, Cycloheximide cs 33.2, Shiga inhibitor 62.4
COc1ccccc1OCc1nc(-c2ccc([N+](=O)[O-])cc2)no1	Pf growth 96h inconclusive, Cycloheximide cs 24.5, Shiga inhibitor 39.2
Cc1cccc(Nc2nc3ccccc3s2)c1C	Cycloheximide cs 49.2, Shiga inhibitor 99.5
COCC(=O)N1CCC(Oc2ccc(C(=O)N(C)C3CCCCC3)cc2)CC1	none
COc1ccc(C)cc1S(=O)(=O)N(C)CC(=O)NCc1ccccn1	Pf growth 96h inconclusive
COc1cccc(C(=O)c2cn(CC(=O)NCc3ccco3)c3nc(C)ccc3c2=O)c1	Pf growth 96h 4.15µM
CC(C)(C)OC(=O)NCCC(=O)N/N=C/c1cccc2nccnc12	Pf growth 96h inconclusive
O=C(NCc1ccc(Cl)cc1)c1ccc2ccccc2n1	Cycloheximide cs 19.8
O=C(O)C1CC(=O)N(c2ccc(OCc3ccccc3Cl)cc2)C1 (stereo not drawn)	none (no result: Pf growth 96h)
COc1ccccc1-c1noc(CCC(=O)NC2CCCCC2)n1	none
Cc1ccc(S(=O)(=O)Nc2ccc(NS(=O)(=O)c3ccc(C)cc3)c3ncccc23)cc1	none (no result: Pf growth 96h, SARS PLpro yeast, NS1 inh, Pf growth 48h)
Fc1cc(F)c2nc(N3CCCCC3)sc2c1	Pf growth 96h 8.3µM, Cycloheximide cs 78, Shiga inhibitor 115
CC(C)c1nnc(NC(=O)c2cc3ccccc3o2)s1	Cycloheximide cs 32.9, Shiga inhibitor 110.5
CCOc1cc(CNc2ccc(Br)cc2)cc(Br)c1OCC(=O)NC(C)(C)C	Pf growth 48h inconclusive (no result: Pf growth 96h)
CCCCC(=O)Nc1cc(C)c(NC(=O)c2cccs2)cn1	none
CCc1cc(=O)[nH]c(SCCC(F)=C(F)F)n1	none
Cc1ccc2c(c1)C(=O)CC(c1ccc3c(c1)OCCO3)O2 (stereo not drawn)	Cycloheximide cs 41.3, Shiga inhibitor 63.6
S=C(NCC1CCCO1)n1nnc2ccccc21 (stereo not drawn)	Pf growth 96h inconclusive, NS1 inh inconclusive, Cycloheximide cs 30.7, Pf growth 48h inconclusive
Cc1cc(NC(=S)Nc2ccc(C)c(Cl)c2)n[nH]1	Cycloheximide cs 68, Shiga inhibitor 133
CC[n+]1c(C)sc2c3ccsc3ccc21	Pf growth 48h 15µM (no result: NS1 inh)
COCCCNC(=O)CCc1c(C)nc2c(-c3ccc(F)cc3)c(C)nn2c1C	Pf growth 96h inconclusive, Pf growth 48h inconclusive
CNc1oc(/C=C/c2ccccc2)nc1C#N	Cycloheximide cs 78, Shiga inhibitor 122
Cc1cc2nn(-c3ccccc3)nc2cc1NC(=O)c1cccs1	Pf growth 96h inconclusive, Cycloheximide cs 22.4, Shiga inhibitor active
COCCn1c(C)cc(C(=O)COc2ccc(C)nc2[N+](=O)[O-])c1C	none
Cc1ccc(C)c(C(=O)CSc2nnnn2-c2cccnc2)c1	none
CCc1nc(N2CCN(CC(=O)NCC3CCCO3)CC2)c(C#N)c2c1COC(C)(C)C2 (stereo not drawn)	Pf growth 96h inconclusive, Pf growth 48h inconclusive
CC(C)CN(C(=O)c1ccco1)c1nc2ccccc2s1	Cycloheximide cs active, Pf growth 48h inconclusive
O=C(O)COc1ccc(/C=N/NC(=O)/C(=C/C=C/c2ccccc2)NC(=O)c2ccccc2)cc1	Pf growth 96h inconclusive
FC(F)(F)c1ccc(C2[C@H]3CN(Cc4cccnc4)[C@H](c4ccccc4)C34CC2(c2ccccc2)C4)cc1 (stereo partly drawn)	Pf growth 96h 2.33µM, Pf growth 48h 2.94µM
COc1ccc(N(C)S(=O)(=O)c2cccc(C(=O)OCC(=O)N(C)c3ccccc3)c2)cc1	none (no result: Pf growth 96h, NS1 inh, Cycloheximide cs, Shiga inhibitor, Pf growth 48h)
COC(=O)c1ccc(C23CC4(C2)[C@H](CN(C)[C@@H]4c2ccccc2)C3c2ccc(C(F)(F)F)cc2)cc1 (stereo partly drawn)	Pf growth 96h inconclusive, Pf growth 48h 10µM
O=C(Oc1ccc(-c2cnc3ccccc3n2)cc1)c1cccc([N+](=O)[O-])c1	Cycloheximide cs 25.6, Shiga inhibitor 41.4
FC(F)(F)c1cccc(Sc2cc(C(F)(F)F)nc(-c3ccccn3)n2)c1	Pf growth 96h inconclusive
CC(Oc1ccc(Cl)cc1)C(=O)Nc1ccccc1C(=O)N1CCOCC1 (stereo not drawn)	Pf growth 96h inconclusive
CN(C(=O)c1ccccc1C(=O)OCC(=O)c1ccc(F)c(F)c1)C1CCCCC1	Pf growth 96h inconclusive, Pf growth 48h inconclusive (no result: NS1 inh, Cycloheximide cs, Shiga inhibitor)
